Data published in PubChem BioAssay (NCATS).
Inconclusive results are not listed. Entries that show only a call come without a potency. The source made the active and inactive calls. Calls come from the whole dose curve; as a rule, active = well fitted inhibition curve with a large enough effect; inconclusive = small, poorly fitted or top-dose-only effect; inactive = flat fitted curve, though single readings scatter.

Target: Calcium and integrin-binding protein 1 (Homo sapiens) (UniProt Q99828)
Assay: Primary qHTS for Identification of Calcium Integrin Binding Protein 1 (CIB1) Competitor (AID 1508620);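 note: GST tagged CIB1 binding a fluorescein labelled alphaIIb integrin peptide tracer; top concentration of the series differs between compounds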
Procedure, shortened: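 Fluorescence polarization competition: CIB1-GST (1 uM final) preincubated with compound 15 min at room temperature, then FITC-labeled alphaIIb peptide (100 nM final) added for another 15 min. Polarization read at Ex 480/Em 540.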

Chain of Calcium and integrin-binding protein 1 (Homo sapiens) (Q99828 whole entry, looked up): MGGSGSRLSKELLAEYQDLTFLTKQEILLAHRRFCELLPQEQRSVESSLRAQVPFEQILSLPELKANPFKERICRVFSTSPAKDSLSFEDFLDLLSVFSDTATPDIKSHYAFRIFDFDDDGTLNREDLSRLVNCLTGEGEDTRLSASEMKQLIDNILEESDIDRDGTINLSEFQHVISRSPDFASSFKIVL

Nc1nc(Cl)nc2c1ncn2C1OC(CO)C(O)C1F (centres undefined)
Potency: inactive

C=C1C(=O)OC2/C=C(\CO)CC/C=C(\C=O)C(OC)C(OC(=O)C(C)CC)C12 (centres undefined)
Potency: inactive

CNS(=O)(=O)c1ccccc1Nc1nc(Nc2ccc(N3CCN(C)CC3)cc2OC)ncc1Br
Potency: inactive

CC(C)c1ccccc1OC(=O)NCCc1ccc2ccccc2c1
Potency: inactive

CCOc1cn(-c2ccc(F)cc2C)nc1C(=O)Nc1ccc(Oc2ccnc3cc(OC)c(OC)cc23)c(F)c1
Potency: inactive

C[C@@H](NC(=O)c1ccc(C#Cc2cccc(F)c2)cn1)C(C)(C)O
Potency: inactive

CNC(C)C(=O)NC(C(=O)N1CCCC1C(=O)Nc1snnc1-c1ccccc1)C1CCCCC1 (centres undefined)
Potency: inactive

CC(C)(N)c1ncc(-c2ccc(OC(F)(F)F)cc2)[nH]1
Potency: inactive

CCC(C(C)O)n1ncn(-c2ccc(N3CCN(c4ccc(OCC5COC(Cn6cncn6)(c6ccc(F)cc6F)C5)cc4)CC3)cc2)c1=O (centres undefined)
Potency: inactive

Fc1ccc(-c2nc(-c3c(F)cccc3F)[nH]c2-c2ccncc2)cc1
Potency: inactive

CCOc1ccc(-n2c([C@@H](C)N(Cc3cccnc3)C(=O)Cc3ccc(OC(F)(F)F)cc3)nc3ncccc3c2=O)cc1
Potency: inactive

Cc1c(C(=O)NCc2cccnc2)nn(-c2ccc(Cl)cc2Cl)c1-c1ccc(Cl)cc1
Potency: inactive

CC(C)(C)Sc1c(CC(C)(C)C(=O)O)n(Cc2ccc(Cl)cc2)c2ccc(OCc3ccc4ccccc4n3)cc12
Potency: inactive

CCn1c(=O)n([C@H]2CCCN(c3nccc(-c4cc5ccccc5o4)n3)C2)c2ccccc21
Potency: inactive

Cc1nc(C#Cc2ccnc(Cl)c2)c(C)n1-c1ccc(F)cc1
Potency: inactive

O=C(NCCN1CCC(n2c(=O)[nH]c3ccccc32)CC1)c1cc2cc(F)ccc2[nH]1
Potency: inactive

COc1ccc(C2Oc3c(OC)cc(CCCO)cc3C2COC2OC(CO)C(O)C(O)C2O)cc1OC (centres undefined)
Potency: inactive

Nc1c(S(=O)(=O)c2ccccc2)c2nc3ccccc3nc2n1-c1ccc(F)cc1
Potency: inactive

COC(=O)c1ccc2c(c1)[nH]c1ncnc(NCCCN3CCCCC3)c12
Potency: inactive

COC(=O)C[C@H]1[C@]2(C)C3=C(C)[C@H](c4ccoc4)C[C@H]3O[C@@H]2[C@H](O)C2[C@](C)(C(=O)OC)C=CC(=O)[C@@]21C (some centres undefined)
Potency: inactive

Nc1ncnc2c1nc(Cl)n2C1OC2COP(=O)(O)OC2C1O (centres undefined)
Potency: inactive

C/C=C/CCC1Cc2cc(O)c(CCCC)c(O)c2C(=O)O1 (centres undefined)
Potency: inactive

Cc1nc(Nc2cnn(C3CCNCC3)c2)nc2c1N(C)C(=O)c1cc3ccccc3cc1N2C
Potency: inactive

NC(N)=N/N=C/c1ccccc1Cl
Potency: inactive

C[C@H]1CC[C@@]2(OC1)O[C@H]1CC3C4CC[C@H]5C[C@@H](O)CC[C@]5(C)C4=CC(=O)[C@]3(C)[C@H]1[C@@H]2C (some centres undefined)
Potency: inactive

CCCN1CCC=C(c2cc(-c3ccc(C)cc3)no2)C1
Potency: inactive

CCc1cc2c(cc1CC)CC(NCC(O)c1ccc(O)c3[nH]c(=O)ccc13)C2 (centres undefined)
Potency: inactive

C=C1/C(=C/C=C2\CCC[C@]3(C)[C@@H]([C@H](C)/C=C/[C@@H](C)C(C)C)CC[C@@H]23)C[C@@H](O)C[C@@H]1O
Potency: inactive

O=C(Nc1ccccc1)N1CCC(Cc2cnc3ccccc3c2)CC1
Potency: inactive

CCN(CC)C(=O)c1ccc(Nc2nc(OCC3CCCCC3)c3[nH]cnc3n2)cc1
Potency: inactive

COCC(=O)NC/C=C/c1ccc2ncnc(Nc3ccc(Oc4ccc(C)nc4)c(C)c3)c2c1
Potency: inactive

CN(C)Cc1ccc(-c2cnn3c(-c4cccc(NC(=O)c5cccc(C(F)(F)F)c5)c4)ccnc23)cc1
Potency: inactive

O=C(Nc1ccc(Cl)cc1)c1ccccc1NCc1ccncc1
Potency: inactive

CC(=O)OC1CCC2(C)C(CCC3(C)C2CC=C2C4C(C)C(C)CCC4(C)CCC23C)C1(C)C(=O)O (centres undefined)
Potency: inactive

COc1ccc(Sc2ccc(NC(=O)c3ccccc3Cl)cc2C#N)cc1
Potency: inactive

COc1cc(F)c(F)c(Nc2ccc(I)cc2F)c1NS(=O)(=O)C1(CC(O)CO)CC1 (centres undefined)
Potency: inactive

Nc1nc(OCc2cc(Br)cs2)c2[nH]cnc2n1
Potency: inactive

C=C[C@]1(C)C[C@H](O)[C@H]2C(=C)C(=O)O[C@@H]2[C@H]1C(=C)CO
Potency: inactive

Clc1ccc(Nc2nc3ccccc3c3nc(C4CCCCC4)[nH]c23)cc1Cl
Potency: inactive

CC1(C)CCC2(C(=O)OC3OC(COC4OC(CO)C(O)C(O)C4O)C(O)C(O)C3O)CCC3(C)C(=CCC4C5(C)CCC(OC6OCC(O)C(O)C6O)C(C)(C)C5CCC43C)C2C1O (centres undefined)
Potency: inactive

O=C(Nc1cccc(C(F)(F)F)c1)Nc1ccc(Br)cc1-c1nn[nH]n1
Potency: inactive

COc1c(C(C)C)c(O)c(O)c2c1C(OC)[C@H]1OC(=O)[C@@]23CCCC(C)(C)[C@H]13 (some centres undefined)
Potency: inactive

CN1CCC(NC(=O)c2cc(-c3c(O)cc(O)cc3Oc3ccc([N+](=O)[O-])cc3)on2)CC1
Potency: inactive

Cc1nc2cc(C(=O)NCc3ccccn3)nn2c(C)c1Cc1cccc(Cl)c1
Potency: inactive

COc1ccc2cc3c(NC(=O)c4ccco4)nn(C)c3nc2c1
Potency: inactive

NCC(CNc1nc(Nc2cccc(NC(=O)N3CCCC3)c2)ncc1I)C(=O)c1cccs1 (centres undefined)
Potency: inactive

C=C1C(=O)O[C@@H]2C3C(=C(C)[C@@H](O)[C@@H](OC(=O)/C(=C/C)COC(C)=O)[C@@H]12)C(=O)[C@H]1O[C@@]31C (some centres undefined)
Potency: inactive

COc1ccc(CCO[C@@H]2O[C@H](CO[C@H]3OC[C@](O)(CO)[C@H]3O)[C@@H](OC(=O)/C=C/c3ccc(O)c(O)c3)[C@H](O[C@@H]3O[C@@H](C)[C@H](O)[C@@H](O)[C@H]3O)[C@H]2O)cc1OC
Potency: inactive

CC(C)S(=O)(=O)c1ccc2nccc(Nc3ccc4scnc4c3)c2c1
Potency: inactive

C[C@@H](O[C@H]1OCCN(Cc2nn(P(=O)(O)O)c(=O)[nH]2)[C@H]1c1ccc(F)cc1)c1cc(C(F)(F)F)cc(C(F)(F)F)c1
Potency: inactive

CC#C[C@@H](CC(=O)O)c1ccc(OCc2ccc(CN3CCC4(C=Cc5ccccc54)CC3)s2)cc1
Potency: inactive

CN1c2c(nc(N)[nH]c2=O)NC[C@@H]1CNc1ccc(C(=O)N[C@@H](CCC(=O)O)C(=O)O)cc1
Potency: inactive

CC(C)(Cc1nc(-c2ccc(O)cn2)no1)C(=O)NC1=C(C(=O)O)CCCC1
Potency: inactive

COc1ccc2c(c1)C(C(=O)N(Cc1ccc(N(C)C)cc1)c1ccc(C(C)C)cc1)CCC2 (centres undefined)
Potency: inactive

C=CS(=O)(=O)NC1CCN(C(=O)CNc2cc(I)c(Cl)cc2OC)CC1
Potency: inactive

CCNC(=O)Nc1ccc(-c2nc3c(c(N4CCOCC4C)n2)CCN(C2COC2)C3)cc1 (centres undefined)
Potency: inactive

CCCCCc1ccc(/C=C/C(=O)Nc2cc(Cl)ccc2C(=O)O)cc1
Potency: inactive

C=C1CC[C@@H](O)[C@]2(C)C[C@H]3OC(=O)C(=C)[C@H]3CC12 (some centres undefined)
Potency: inactive

CC(O)(C(=O)O)C1CCC2(C)C1CCC1(C)C2CCC2C3(C)CCC(O)C(C)(COC4OC(CO)C(O)C(O)C4O)C3CCC21C (centres undefined)
Potency: inactive

Cc1cc(NC(=O)NCCN2CCC(O)(Cc3ccccc3)CC2)c2ccccc2n1
Potency: inactive

COc1c2c(nc3occc13)C(CC=C(C)C)(OC)C(O)CC2 (centres undefined)
Potency: inactive

NC(=O)c1nc(Nc2ccccc2)sc1NC(=O)C1CCCCC1
Potency: inactive

CC1(C)CCCC2(C)C1C(=O)C=C(C(=O)O)C2(O)C(=O)O (centres undefined)
Potency: inactive

COc1cc(C(=O)NCC2(N(C)C)CCCC2)cc(OC)c1OCc1ccccc1
Potency: inactive

CNCc1cc(-c2ccccc2F)n(S(=O)(=O)c2cccnc2)c1
Potency: inactive

C/C1=C/CCC2=CC(OC2=O)C(C)(C)/C=C/C1=O (centres undefined)
Potency: inactive

Cc1c(C2=CCN(C(=O)N(C)C(C)C)CC2)nnn1-c1cccnc1F
Potency: inactive

C=C(C(=O)O[C@H]1C/C(C)=C/CC/C(CO)=C/[C@H]2OC(=O)C(=C)[C@H]12)C(O)CO (some centres undefined)
Potency: inactive

CCN(Cc1ccccc1)C(=O)Cn1c(=O)n(C)c2cnc(-c3ccccc3)nc21
Potency: inactive

Cc1cc(C)cc(-c2cnc3cc(Cl)c(-c4cccc(O)c4)cc3c2OCCCN)c1
Potency: inactive

COc1ccc(CCc2nc3cc(-c4c(C)noc4C)ccc3n2CC(C)N2CCOCC2)cc1Cl (centres undefined)
Potency: inactive

C/C1=C\[C@@H](C)C[C@@H](C)[C@@H](Cc2cnco2)OC(=O)/C(C)=C/[C@@H](C)C[C@@H](C)[C@@H](Cc2cnco2)OC1=O
Potency: inactive

CCc1cccc(CC)c1-n1c(C=C(C)C)c(C(=O)N2CCNCC2)cc(-c2nc(-c3ccc(C(F)(F)F)cc3)cs2)c1=O
Potency: inactive

CC(C)(C)c1ccc(NC(=O)N2CCN(c3ncccc3Cl)CC2)cc1
Potency: inactive

C=C1CCC2C(C)(C(=O)O)CCCC2(C)C1CCC1=CCOC1=O (centres undefined)
Potency: inactive

O=C1C(Cc2ccc(O)cc2)N2C(=O)CCN(C(=O)NCc3ccccc3)C2CN1Cc1cccc2ccccc12 (centres undefined)
Potency: inactive

COc1cc(C(=O)O)ccc1NC(=O)C1NC(CC(C)(C)C)C(C#N)(c2ccc(Cl)cc2F)C1c1cccc(Cl)c1F (centres undefined)
Potency: inactive

N[C@@H]1c2cccnc2[C@H](OC(=O)N2CCC(n3c(=O)[nH]c4ncccc43)CC2)CC[C@H]1c1cccc(F)c1F
Potency: inactive

CC(C)CC(=O)c1c(O)cc2c(c1O)C(CC(C)C)C1=C(O2)C(C)(C)C(=O)C(C)(C)C1=O (centres undefined)
Potency: inactive

C/C=C(/C)C(=O)O[C@H]1C=C(CO)C(=O)[C@H](OC(=O)/C(C)=C/CO)[C@H]1C(C)C
Potency: inactive

CCCN(CCc1ccsc1)C1CCc2c(O)cccc2C1 (centres undefined)
Potency: inactive

CC1(C)Oc2ncnc(N)c2N=C1c1ccc(C23CCC(CC(=O)O)(CC2)CC3)cc1
Potency: inactive

C=C1[C@H]2CC[C@H](C(=O)O)[C@@]23CC[C@H](C3)C1(C)C
Potency: inactive

C=C1/C(=C/C=C2\CCC[C@@]3(C)C2CCC3[C@H](C)/C=C/[C@@H](O)C2CC2)C[C@@H](O)C[C@@H]1O (some centres undefined)
Potency: inactive
